# HT1080-NT tox: kills 2HG-producing HT-1080-NT fibrosarcoma cells; AID 686970; 360,000 compounds, 1.6% hits; HT-1080-NT fibrosarcoma viability, CellTiter-Glo ATP luminescence, 48 h; Potency, µM (top dose mostly 46.1 µM), for the others: top-dose activity, negative = less viability, most hits filed as cytotoxic;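 further: NT is the 2HG producing partner of a matched IDH1 knockdown line; potency means the concentration at half of the fitted maximal effect; 0% = DMSO-treated cells and -100% = media-only wells without cells; nearly all actives have a fitted effect of over 55% in size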
#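 Luminescent CellTiter-Glo readout after 48 hours of compound exposure at 37 degrees C defined viability of HT-1080-NT cells. Activity was normalized to DMSO wells and cell-free media wells; concentration-response curves were fitted and assigned curve classes.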
# TDP1 cell noCPT: qHTS for Inhibitors of human tyrosyl-DNA phosphodiesterase 1 (TDP1): qHTS in cells in absence of CPT; DT40 Tdp1-/- hTDP1 cells, no CPT, ATP luminescence, 48 h; Potency, µM (titrated, usually from 46.2 µM), for inactives: top-dose activity change, negative = growth inhibition, most hits filed as inhibitors; 420,000 compounds, 15% hits; further: potency means the concentration at half of the fitted maximal effect; nearly all actives have a fitted effect of over 55% in size
#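 Cells were dispensed at 400 per well, compounds added by pin tool, plates incubated ≥48 hr at 37 °C, then CellTiter-Glo added for 30 min at room temperature before luminescence reading. Line: DT40 Tdp1-/- complemented with hTDP1; camptothecin omitted.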
# HT1080 IDH1KD tx: kills HT-1080 cells with IDH1 knockdown | AID 686971 | Potency, µM (highest dose often 46.1 µM), for inactives: at the highest dose activity, negative = toxicity, hits mostly cytotoxic | HT-1080 IDH1 knockdown viability, ATP luminescence, 48 h | 360,000 compounds, 2% hits;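 further: potency means the concentration at half of the fitted maximal effect; 0% = DMSO wells and -100% = cell-free medium wells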
#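 Using the IDH1-knockdown HT-1080 line run in the same batch and compound series as the NT line, viability after 48 h at 37 °C was determined by CellTiter-Glo luminescence and expressed as % activity.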
# IL-1B inflam inh: blocks inflammasome-driven IL-1 beta release. THP-1 LPS/ATP IL-1B secretion, AlphaLISA, 16 h; active compounds read low. activity change, % at 57.5 µM. 360,000 compounds, 4.7% hits. AID 743279; in the data active means activity change below about -50%; inconclusive means mostly about -30% to -49%
#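 THP-1 cells pretreated 1 hr with compounds (up to 57.5 uM final), then stimulated with LPS (250 ng/mL final) plus ATP (1.25 mM final); secreted IL-1B measured by AlphaLISA after 16 hr, decreased signal indicating inhibition.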
# TDP1 cell CPT: DT40-hTDP1 cell growth loss with CPT; chicken DT40 Tdp1-/-;hTDP1 cells + 20 nM CPT, ATP luminescence, 48 h; Potency, µM (titrated, usually from 46.2 µM), inactives show at the highest dose activity change, negative = growth inhibition, actives largely listed as inhibitors; 420,000 compounds, 12% hits; AID 686979; further: potency means the concentration at half of the fitted maximal effect; nearly all actives have a fitted effect of over 55% in size
#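 Cell growth measured by CellTiter-Glo luminescence after a minimum 48 h, 37 C compound exposure with 20 nM CPT in Tdp1-knockout DT40 cells stably expressing hTDP1, seeded 400/well; qHTS titration format.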
# * hit, by the source's call; ? = inconclusive; · = no result shown; [ ] = dose if it differs, or a comment. Only some compounds are listed: those with a hit (about 19% of all), similar ones and a draw of the others. Unless noted, the call rests on the fitted dose curve; in most records, active means well fitted curve in the direction sought with a large enough effect; inconclusive means small, poorly fitted or top-dose-only effect, or another doubt; inactive means no such curve, though single readings can be large; an effect the other way counts as inactive or inconclusive. Unless noted, on the % scale 0 is the no-effect control and ±100 the full control effect.
SMILES,HT1080-NT tox,TDP1 cell noCPT,HT1080 IDH1KD tx,IL-1B inflam inh,TDP1 cell CPT
CCOc1ccc(CCNC(=O)Cn2ncn3c(cc4sc(C)cc43)c2=O)cc1OCC,·,?,·,·,1%
Cn1c(=O)c2c(-c3ccccc3)n(-c3cccc(C#N)c3)cc2n(C)c1=O,·,23µM*,·,·,16µM*
O=C(Nc1ccc(Oc2cccc(C(F)(F)F)c2)nc1)c1ccco1,-22%,12µM*,?,-13,-16%
O=C(NCCCCCCNC(=O)OC1CCS(=O)(=O)C1)OC1CCS(=O)(=O)C1 (centres undefined),5%,-4%,3%,0,1%
C[C@H](NC(N)=O)C(=O)Nc1ccc(N2CCOCC2)c(S(=O)(=O)Nc2ccc(Cl)cc2)c1,6%,?,6%,-1,21µM*
Cc1ccc(NC(=S)NC(=O)c2ccccc2)cc1NC(=S)NC(=O)c1ccccc1,4%,?,9%,39,-27%
O=C(Nc1ccccc1)/C(=C/c1ccccc1)c1ccccc1,5%,12µM*,-1%,-9,?
COc1ccc(C(=O)C2CCCN(C(=O)c3ccoc3C)C2)cc1F (centres undefined),9%,?,11%,19,?
NCCN1C(=O)c2ccccc2C1(O)c1ccc(Cl)cc1 (centres undefined),·,13µM*,·,-27,?
Cc1ccc(CNC(=O)Cn2ccn(-c3ccc(F)cc3)c(=O)c2=O)cc1,·,3%,·,·,20%
COc1cc(C(=O)NC(=S)N2CCN(C)CC2)cc(OC)c1OC,12%,-6%,-10%,65,-5%
Cc1cccc(C(=O)O/N=C(\N)Cc2ccc([N+](=O)[O-])cc2)c1,?,-22%,-14%,-7,26µM*
Cc1ccc(-c2nc(=S)c3c(n2Cc2ccco2)CCCC3)cc1,-14%,?,-3%,30,?
COc1ccc(/C=C/C(=O)OCC(=O)Nc2ccc(C)cc2)cc1S(=O)(=O)N1CCOCC1,-1%,-23%,3%,16,-8%
NC(=O)COc1ccc(Nc2nnc(-c3ccc(O)cc3)c3ccccc23)cc1,5%,3%,-2%,-27,20%
O=C(NCc1ccc(Cl)cc1)C(=O)Nc1cccc(Br)c1,·,-21%,·,·,-26%
COc1ccc2c(C#CCCO)c(-c3ccc(S(C)(=O)=O)cc3)sc2c1,?,?,?,16,?
O=C(CCNC(=O)c1ccc(Cl)cc1)Nc1cccc(S(=O)(=O)N2CCCCC2)c1,4%,23µM*,4%,-13,18µM*
CCOc1cc(S(=O)(=O)N(CC)CC)ccc1Cl,27%,-18%,-14%,2,-5%
O=C(c1ccc2c(=O)n(C3CCCC3)c(=S)[nH]c2c1)N1CCCCCC1,-10%,13µM*,0%,2,15µM*
COc1ccc(C(=O)OC2C(OC)OCC(O)C2O)cc1 (centres undefined),9%,?,9%,0,-9%
CC(=O)Nc1sc(C)c(C)c1C(=O)OCC(=O)Nc1cccc(C)c1,7%,16µM*,12%,-59*,16µM*
CCCC(=O)c1cc(F)c(N2CCOCC2)cc1C,19%,-13%,?,-5,-11%
COc1ccc(OCC(=O)Nc2cccc(-c3nc4ccccc4[nH]3)c2)cc1,3%[9.24 µM],?,?,?,15µM*
CSc1ncccc1C(=O)Nc1cccc(S(=O)(=O)N2CCCCCC2)c1,-5%,29µM*,-10%,-23,?
SMILES,HT1080-NT tox,TDP1 cell noCPT,HT1080 IDH1KD tx,IL-1B inflam inh,TDP1 cell CPT
O=C(c1ccccc1)c1cc([N+](=O)[O-])ccc1N1CCCC1,-7%,-32%,-19%,-12,-25%
C=CCn1c(N)c(C(=O)Nc2ccc(C)c(C)c2)c2nc3ccccc3nc21,-12%,?,-19%,5,-18%
CC1(C(=O)NS(=O)(=O)C2CC2)CCN(C(=O)c2ccc(F)cc2Cl)C1 (centres undefined),23%,21%,10%,14,3%
O=c1c2cc3c(cc2nc2sc(Nc4ccccc4)nn12)OCO3,·,?,·,·,3%
COc1ccc(-c2noc(-c3ccc(NCc4ccco4)c([N+](=O)[O-])c3)n2)cc1OC,·,9.2µM*,·,·,13µM*
O=C(Nc1nnc(S(=O)(=O)N2CCc3ccccc32)s1)c1cccc(Cl)c1,·,21µM*,·,·,21µM*
N#Cc1cccc(C(c2nnnn2CCc2ccccc2)N2CCN(C3CCCCC3)CC2)c1 (centres undefined),16%,18µM*,1%,?,?
CCC(=O)N1CCc2cc(S(=O)(=O)N(C)c3ccc(OC)cc3OC)ccc21,17%,?,13%,-4,?
COCCNC(=O)c1cccc(OC2CCN(Cc3ccc(C(=O)OC)cc3)CC2)c1,-1%,-25%,0%,-16,-11%
CCc1nc(N2CCN(C(=O)c3ccccc3)CC2)c(C#N)c2c1COC(C)(C)C2,-3%,15µM*,-6%,0,18µM*
Clc1ccc(CNc2ccccn2)cc1,-1%,-14%,13%,?,?
Oc1ccc(Br)cc1-c1nc2cnccn2c1NC1CCCCC1,?,-25%,-18%,-70*,-19%
O=C(CSc1nnc(-c2cnccn2)n1Cc1ccco1)c1ccc(Cl)cc1,-6%,?,-10%,-7,23µM*
Cc1ccccc1NC(=O)CN1C(=O)COc2ccc(S(=O)(=O)N3CCCC3)cc21,16%,-1%,10%,6,-1%
CCNc1ncc2nc(-c3cc(F)cc(F)c3)c(=O)n(-c3ccc(OC)cc3)c2n1,·,-8%,·,·,7%
Cc1ccc(-n2ncc3c(NNC(=O)c4cccs4)ncnc32)cc1,-6%,-8%,-13%,-4,0%
O=C(CS(=O)(=O)c1cn(Cc2ccccc2Cl)c2ccccc12)N1CCOCC1,5%,-14%,-1%,-5,-23%
N#CC(C#N)=C1C=C2C=C(N3CCCCC3)CCC2CC1 (centres undefined),1%,21µM*,4%,-6,26µM*
Clc1ccc(N2CCN(c3ncnc4c3oc3ccccc34)CC2)cc1,11%,14µM*,7%,20,21µM*
O=C1C(O)CC2c3ccccc3CC3(CCCC3)N12 (centres undefined),-2%,-20%,1%,15,?

# High-throughput results: PubChem, National Center for Advancing Translational Sciences (NCATS)
